Assay results: ChEMBL document CHEMBL4513216, “Probing the Open Global Health Chemical Diversity Library for Multistage-Active Starting Points for Next-Generation Antimalarials” (ACS Infect Dis, 2020)
About 2,700 (4%) of roughly 68,000 compounds showed an effect of 50% or more. Only a selection was taken, and strong results are over-represented in it overall.

The compounds below were run on Plasmodium berghei (assay: Screen against P. berghei liver stage (PbLuc), transformed with Luciferase, at 2uM). Conditions: tested at 2 uM.
Format: functional, HepG2

SMILES	INHIBITION [%]
c1cnn(CC2CN(CCc3ccncc3)CCO2)c1 (configuration not stated)	17.11
CC(NCc1cccs1)c1ccc(OCc2nccn2C)cc1 (configuration not stated)	63.46
CC(=O)N1CC(=O)N(c2cnn(C)c2)CC12CCN(CC1CC1)C2 (configuration not stated)	-7.82
CCn1c(Cn2cncn2)nnc1C1CCN(C2CCOCC2)CC1	50.32
COc1ccccc1C(=O)N1Cc2cc(C)ccc2OCC1CN(C)C (configuration not stated)	-71.28
Cn1cnc2c1CCN(c1ccnc(-c3ccccc3)n1)C2	56.33
Cc1cc(CN(C)C(=O)NC2CCN(Cc3ccccn3)CC2)no1	-7.82
OCc1ccc(-c2c(-c3ccccc3)ncn2CCN2CCOCC2)o1	-23.34
O=C(c1ccc[nH]1)N1CCc2ccc(S(=O)(=O)N3CCOCC3)cc2C1	-19.95
O=C(NCCn1cccn1)c1ccn(-c2cccc(F)c2)n1	64.16
O=C(c1cn(CC(=O)N2CCCCC2)c2ccccc12)C1CC1	-27.61
Cc1c(C2N3CC4(C(C)C)CN2CC(C(C)C)(C3)C4=O)[nH]c(=O)[nH]c1=O (configuration not stated)	-2.5
Cc1cnn(CC2CCCN2C(=O)CCc2ccc3c(c2)OCO3)c1 (configuration not stated)	-26.45
Cc1nn(-c2ccccc2)c2c1c(C(F)F)cc(=O)n2CC(=O)O	13.39
CCCc1n[nH]c(C2CN(C(=O)CCCn3ccnc3C)CCO2)n1 (configuration not stated)	-15.07
O=C(O)c1csc(S(=O)(=O)N2CCCc3cccc(OC(F)F)c32)c1	-58.31
CC(C)Oc1cc(N2CCC(C(N)=O)CC2)nc(N)n1	54.41
Nc1nc(C2CCN(C(=O)c3cncs3)CC2)cs1	0.14
CCCN(CCOC)C(=O)c1cc(Cn2c(C)nc3ccccc32)[nH]n1	-8.53
Cc1cc(CN2CCC(CNS(=O)(=O)c3ccc(Br)s3)CC2)c(C)o1	23.96
c1cc(CN2CCOCC3(CCN(CC4CCOCC4)CC3)C2)ccn1	26.76
CCc1ocnc1C(=O)N1CCCC1c1noc(C2CC2)n1 (configuration not stated)	43.85
CC[C@@H]1N(Cc2ccc(F)cc2)CCC[C@]12CCC(=O)N2CCOC	1.78

SMILES	INHIBITION [%]
CC1CN(Cc2nccn2C)CCN1c1ccc2nncn2n1 (configuration not stated)	3.9
Cc1ccc2c(c1)CN(CC(=O)NCCc1ccc(F)cc1)CC(C)O2 (configuration not stated)	-16.71
COc1cccc(CN2CCCC(c3cc(C(N)=O)[nH]n3)C2)c1 (configuration not stated)	54.99
N#Cc1ccc(N2CCCC3(CCC(=O)N3CC3CC3)CC2)nc1 (configuration not stated)	-16.78
Cc1occc1C(=O)N1CCC(C(O)c2ccc(F)cc2)CC1 (configuration not stated)	47.25
CC(C)C(=O)N1CC[C@H]2N(C)CC[C@@]2(C(=O)N2CCOCC2)CC1	35.34
Nc1cc2c(nn1)CCN(C(=O)c1csc(-c3ccco3)n1)C2	64.9
CSCCc1nc(-c2ccc3c(c2)OCO3)n(C)n1	12.74
CS(=O)(=O)N[C@@H]1CN(C(=O)c2cccnc2)[C@@H]2CCCO[C@@H]21	-13.61
O=C1CCCC2=Nc3nonc3NC(c3ccc(Cl)cc3Cl)C12 (configuration not stated)	-53.9
Fc1cc(Cl)cnc1N1CCCC(c2nccn2Cc2ccccn2)C1 (configuration not stated)	3.97
CCc1sc(-c2nnc(CNC(C)Cn3cc(C)cn3)o2)cc1C (configuration not stated)	-11.19
CN(Cc1ccc(F)cc1)C(=O)CN1CCOC(Cn2cncn2)C1 (configuration not stated)	2.08
COCCOC(=O)N1CCC(c2nccn2CC2CC2)CC1	-1.87
Cc1nc(-c2ccncc2)ncc1C(C)NC(=O)CN1CCCC1=O (configuration not stated)	28.62
C[C@@H]1CN(CC(C)(C)N2CCCCC2)C[C@@]1(O)C1CC1	51.31
Cc1cc(C(=O)N2CCCC2)ccc1NCc1nc(CC(C)C)no1	58.05
CNc1ccnc(N2C[C@H]3CC[C@@H](C2)N(CCOC)C3=O)n1	40.51
OCC(O)CSCc1nnc(-c2cccc(F)c2)o1 (configuration not stated)	10.23
COCCc1noc(CN(C)C2CCCN(c3cccnn3)C2)n1 (configuration not stated)	1.07
CC(c1ncc(-c2ccccc2)o1)N1CCN(C(=O)C(C)(C)C)CC1 (configuration not stated)	-18.71
CCc1nc2ccccc2n1C(CC)C(=O)N(C)Cc1noc(C)n1 (configuration not stated)	-0.85
O=C1N[C@@H]2CCN(C(=O)C3CC3)[C@@H]2C(=O)N1c1ccc(F)cc1	34.24

SMILES	INHIBITION [%]
CN1CCN(C(=O)CCc2cc(Br)cs2)CC1	72.05
O=C(Cc1ccco1)N1C[C@H]2CCC[C@@]2(COCC2CC2)C1	8.17
CS(=O)(=O)Cc1ccc(CNC(=O)N2CCC(C(N)=O)C2)cc1 (configuration not stated)	31
Cc1ccc(Sc2nccn(C)c2=O)cc1	-2.44
COCCN1CCC(c2cncc(-c3cccc(Cl)c3)n2)CC1	32.39
C[C@@H]1CN(CC(C)(C)N2CCOCC2)C[C@@]1(O)C1CC1	-10.59
CC(c1ccco1)N(C(=O)c1cc2c([nH]c1=O)CCCC2=O)C1CC1 (configuration not stated)	-8.3
CCN(Cc1ccco1)C(=O)NCc1nnc2n1CCC2	11.78
CCc1ccc(C(=O)NC2CCN(c3cnn(C)c3)C2=O)o1 (configuration not stated)	26.65
c1ccc(C2CCCN2Cc2nc(-c3cnccn3)no2)nc1 (configuration not stated)	-5.19
Cc1nnc(-c2cccc(C#N)c2)n1C1CCCN(C(C)C)C1=O (configuration not stated)	-12.01
Cc1nc(C(=O)N2CC[C@@]3(C[C@@H](NS(C)(=O)=O)CCO3)C2)cs1	68.95
CCN1CCN(C)C2(CCN(Cc3ccsc3)CC2)C1=O	38.64
Cc1nc(NCc2nncn2C2CC2)c2c(CC(C)C)csc2n1	36.86
Cc1c(CN2C[C@@H](O)[C@H](Oc3cccc(F)c3)C2)cnn1C	55.32
CNC(=O)C1(c2cnccn2)CCCN1C(=O)c1ccn(C)n1 (configuration not stated)	43.89
CCn1cnnc1CNC(=O)c1cc(Cl)ccc1O	2.1
COc1ccccc1CNC(=O)CN(C)C(C)c1nccs1 (configuration not stated)	38.91
Cc1ccccc1N1CCCN(c2ccncn2)CC1	53.45
c1ncn(Cc2nnc(C3CCN(CC4CC4)CC3)n2C2CC2)n1	30.96
CC1CCN(C(=O)CN2CC(c3nc(C4CC4)no3)C2)CC1	12.57
